Inconclusive results are not listed. Activity calls are given as the source filed them. Unless noted, calls follow the shape of the dose curve; as a rule, active = well fitted curve in the direction sought with a large enough effect; inconclusive = small, poorly fitted or top-dose-only effect, or another doubt; inactive = no such curve, though single readings can be large; an effect the other way counts as inactive or inconclusive.
Experiments:
[1] = qHTS profiling for inhibitors of Plasmodium falciparum (HB3) proliferation (AID 743324); conditions: Plasmodium falciparum HB3 blood-stage proliferation; at 28.7 µM (top of the series) unless noted;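 also: 100% = DMSO vehicle wells and 0% = artemisinin-treated control wells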
Procedure, shortened: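 SYBR Green fluorescence (485 ex/535 em) of lysed cultures, incubated overnight at room temperature in the dark, quantifies parasite DNA. Infected erythrocytes at 0.3% parasitemia and 2.5% hematocrit were exposed 72 h; values normalized to DMSO and 0.29 uM artemisinin controls.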

[2] = qHTS profiling of the MIPE4 collection as inhibitors of Plasmodium falciparum (3D7) proliferation (AID 743344; call rule not given here;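 also: scaled between DMSO vehicle wells and 0.29 µM artemisinin as full inhibition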); conditions: P. falciparum 3D7 in erythrocytes, SYBR Green DNA fluorescence, 72 h; at 28.5 µM (top of the series) unless noted
Procedure, shortened: (§1)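 Parasite DNA was quantified by SYBR Green I fluorescence (ex 485, em 535 nm) after overnight lysis in saponin/Triton buffer at room temperature. Cultures at 0.3% parasitemia and 2.5% hematocrit were first exposed to compound for 72 h at 37 C; signals were normalised to artemisinin (0.29 uM) and vehicle wells.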

[3] = qHTS profiling of the MIPE4 collection as inhibitors of Plasmodium falciparum (DD2) proliferation (AID 743345; call rule not given here); conditions: P. falciparum Dd2 in erythrocytes, SYBR Green DNA, 72 h; at 28.5 µM (top of the series) unless noted
Procedure, shortened: as §1

[4] = qHTS profiling of the MIPE4 collection as inhibitors of Plasmodium falciparum (DD2) proliferation (Rep 2) (AID 743346; call rule not given here); conditions: P. falciparum Dd2 in erythrocytes, SYBR Green DNA, 72 h; at 28.5 µM (top of the series) unless noted
Procedure, shortened: as §1

[5] = qHTS profiling of the MIPE4 collection as inhibitors of Plasmodium falciparum (HB3) proliferation (AID 743347; call rule not given here;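 also: plate controls were DMSO vehicle wells for no effect and artemisinin wells for full effect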); conditions: P. falciparum HB3 in erythrocytes, SYBR Green DNA, 72 h; at 28.5 µM (top of the series) unless noted
Procedure, shortened: as §1

[6] = High-throughput drug toxicity screening in the BPDCN cell line Gen2.2 (AID 1224824; call rule not given here;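 also: cells exposed to compounds for 48 h before reading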); conditions: Gen2.2 BPDCN cells; at 45.8 µM (top of the series) unless noted
Procedure, shortened: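 Seed 500 exponentially growing Gen2.2 cells/well; add compounds by pin tool; incubate 48 h, 37 °C, 5% CO2; add CellTiter-Glo, 15 min RT; read luminescence. % activity vs DMSO (100%) and bortezomib (0%).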

[7] = High-throughput drug toxicity screening in the BPDCN cell line Cal-1 (AID 1224825; call rule not given here); conditions: Cal-1 BPDCN cell viability, qHTS; at 45.8 µM (top of the series) unless noted
Procedure, shortened: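 CellTiter-Glo luminescence after 48 h compound exposure; percent activity scaled with DMSO as 100% and bortezomib (9.2 uM final) as 0%. Cal-1 cells seeded at 500/well in RPMI, 10% FBS, no phenol red.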

[8] = qHTS assay for measurement of the activity of small molecule inhibitors on Zika virus induced Caspase-3 activity in human iPSC derived neural progenitor cells (hNPCs) (AID 1224857); also: nearly all actives have a fitted effect of over 65% in size; also: potency is read from the fitted curve at half-maximal effect
Procedure, shortened: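 Zika virus (2 FFU/cell) infection of human iPSC-derived NPCs, 6 h, following 1 h compound preincubation. Read-out: Caspase-Glo 3/7 luminescence.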

[9] = qHTS assay for measurement of the activity of small molecule inhibitors on Zika virus induced Caspase-3 activity in human astrocytoma cells (AID 1224859); also: potency is read from the fitted curve at half-maximal effect
Procedure, shortened: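 Caspase activation in ZIKV-infected SNB-19 cells (2 FFU/cell, 6 h) measured by Caspase-Glo 3/7 luminescence after 30 min RT; compound pre-incubated 1 h; normalised to uninfected and infected controls.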

[10] = qHTS Screen of the MIPE 4.0 Collection Against Ewings Sarcoma (RDES) (AID 1259252); also: nearly all actives have a fitted effect of over 35% in size; also: potency is read from the fitted curve at half-maximal effect
Procedure, shortened: (§2)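 Dose series incubated 48 h with cells in RPMI plus 5% FBS, glutamine and penicillin/streptomycin; cell viability then quantified via CellTiter-Glo.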

[11] = qHTS Screen of the MIPE 4.0 Collection Against Ewings Sarcoma (TC71) (AID 1259253); also: nearly all actives have a fitted effect of over 40% in size; also: potency is read from the fitted curve at half-maximal effect
Procedure, shortened: as §2

[12] = qHTS Screen of the MIPE 4.0 Collection Against Ewings Sarcoma (EW8) (AID 1259255); also: nearly all actives have a fitted effect of over 35% in size; also: potency is read from the fitted curve at half-maximal effect;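 as to viability: 100% = DMSO-treated cells and 0% = medium-only wells without cells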
Procedure, shortened: as §2

[13] = Identifying Small Molecule Inhibitors of Pancreatic Cancer Stem Cells (A2780, Spheroid) (AID 1259357); conditions: Potency: A2780 spheroid viability;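 also: spheroids pre-formed over 14 days in stem cell medium on hydrogel; potency is read from the fitted curve at half-maximal effect; compound exposure lasted 48 h before the ATP luminescence read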
Procedure, shortened: (§3)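 Endpoint: ATP-based luminescence, 48 h drug exposure. Bortezomib at 9.2 uM final as full-kill control; DMSO vehicle as negative control; activity normalized between vehicle and cell-free wells.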

[14] = Identifying Small Molecule Inhibitors of Pancreatic Cancer Stem Cells (SN12C, Adherent) (AID 1259358);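 also: cell survival measured after 48 h of compound exposure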
Procedure, shortened: as §3

[15] = qHTS Screen of the MIPE 4.0 Collection Against Ewings Sarcoma (TC32) (AID 1259256); also: nearly all actives have a fitted effect of over 45% in size; also: potency is read from the fitted curve at half-maximal effect
Procedure, shortened: as §2

[16] = Identifying Small Molecule Inhibitors of Pancreatic Cancer Stem Cells (Panc1, Spheroid) (AID 1259359);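 also: potency is read from the fitted curve at half-maximal effect; compound exposure lasted 48 h before reading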
Procedure, shortened: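 After a 4 h attachment period, compounds were pinned into wells and cultures held 48 h under standard incubator conditions. Viability was then measured as CellTiter-Glo luminescence following 10 min at room temperature.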

[17] = Identifying Small Molecule Inhibitors of Pancreatic Cancer Stem Cells (SN12C, Spheroid) (AID 1259360); conditions: Potency: SN12C spheroid viability; also: potency is read from the fitted curve at half-maximal effect;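 as to viability (% of control): 100% = DMSO-treated cells and 0% = wells without cells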
Procedure, shortened: as §3

[18] = Identifying Small Molecule Inhibitors of Pancreatic Cancer Stem Cells (A278, Adherent) (AID 1259361);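 also: viability read after 48 h compound exposure; nearly all actives have a fitted effect of over 35% in size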
Procedure, shortened: as §3

SMILES	remaining proliferation (% of control), lower = more inhibition [1] [%]	parasite growth, % of DMSO control [2] [%]	parasite growth remaining, % of DMSO control (lower = more inhibition) [3] [%]	parasite growth, % of control (lower = inhibition) [4] [%]	growth, % of control [5] [%]	cell viability, % of control (lower = more cytotoxic) [6] [%]	viability (% of control) [7] [%]	Potency [8]	Potency [9]	Potency [10]	Potency [11]	Potency [12]	Potency [13]	Potency [14]	Potency [15]	Potency [16]	Potency [17]	IC50 (viability decrease) [18]
Nc1ccc(-c2ccc3ncc4ccc(=O)n(-c5cccc(C(F)(F)F)c5)c4c3c2)cn1	-1.3	4.25	5.9	9.23	2.97	6.66	3.86	inactive	inactive	14.8 nM (active)	8.3 nM (active)	6.6 nM (active)	743 nM (active)	inactive	–	–	–	–
C[C@]12CCC3=C4CCC(=O)C=C4CC[C@@H]3[C@H]1CC[C@@]2(O)CC#N	–	92.8	97.5	71	93	106	107	inactive	inactive	inactive	inactive	inactive	–	–	inactive	–	–	–
CNC1[C@H](O)C(O[C@@H]2C(O)C(O[C@H]3O[C@H]([C@@H](C)NC)CC[C@H]3N)[C@@H](N)C[C@H]2N)OC[C@]1(C)O (some centres undefined)	–	–	–	–	99.6	116	101	18700 nM (active)	inactive	inactive	inactive	inactive	–	–	inactive	–	–	–
CN(C)CCN(C)C(=O)c1ccc(NC(=O)Nc2ccc(-c3nc(N4CCOCC4)c4ccn(CC(F)(F)F)c4n3)cc2)cc1	-1	5.47	8.31	20.5	5.21	4.33	3.29	inactive	inactive	18.7 nM (active)	74.3 nM (active)	20.9 nM (active)	418 nM (active)	–	–	6620 nM (active)	264 nM (active)	41.8 nM (active)
O=c1[nH]c(=O)n([C@H]2C[C@@H](O)[C@@H](CO)O2)cc1C(F)(F)F	–	62.3	62	91.9	36.7	118	13.9	inactive	inactive	5260 nM (active)	1870 nM (active)	3320 nM (active)	–	–	1320 nM (active)	–	–	–
CC(O)=C(C#N)C(=O)Nc1ccc(C(F)(F)F)cc1	98.9	63.7	89.7	–	–	75	81.4	1180 nM (active)	1180 nM (active)	23500 nM (active)	18700 nM (active)	20900 nM (active)	–	inactive	–	–	inactive	16600 nM (active)
CN1CCN(c2ncc(-c3cc(Cl)cc(Cl)c3Cl)c(N)n2)CC1	–	–	–	–	–	54.8	22.1	inactive	inactive	inactive	16600 nM (active)	inactive	–	–	inactive	–	–	–
